Measurements from PubChem BioAssay (NCI).
“And” between values parts separate entries of the source, which are not always exact repeats. Equal values may be shown once. Compounds without any hit were thinned out: in the full panel of roughly 83,000, 20% have a hit.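 Testing used 96-well plates and a 48-hour single-concentration exposure. Example: -40 means 40% of the starting cells died.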 Unmarked numbers belong to inactive results. The source made the active and inactive calls. Rule for the calls: active = growth percent below 10; inactive = the rest.

system: MDA-MB-468 breast; experiment: NCI-60 one-dose screen, 48 h (100 = growth as untreated, 0 = no growth, -100 = all killed); conditions: 10 µM unless noted

Structure (SMILES) | growth
COc1ccc(/C=C2\CCCC3C2=Nc2ccccc2NC3c2ccc(OC)cc2)cc1 (stereo not given) | 43.6%
N#CC(C#N)N=Nc1ccc(Cl)cc1Cl | 58.8%
COc1cc(OCc2cccc(Br)c2C)cc(OC)c1C=O | 20.8%
O=c1ncc(-c2ccc(C(F)(F)F)cc2)c(NC2CCCCCC2)[nH]1 | 11.8%
COc1ccc2c(c1)C(=O)/C(=C/c1ncc([N+](=O)[O-])n1C)O2 | -12.4% (active)
COc1cccc2nc(Nc3ccc(NC(=O)c4ccc5ncccc5c4)cc3)ccc12 | 88.9%
CCCCCCCC(=O)SCC/C=C/[C@@H]1CC(=O)NCc2cccc(n2)C2=N[C@@](C)(CS2)C(=O)N[C@@H](C(C)C)C(=O)O1 | 12.4%
COc1ccc(C(=O)CSc2nnc(-c3cc(-c4ccccc4)nc4ccccc34)o2)cc1 | 104%
O=C(Nc1ccc(Br)cc1)Nc1cccc(Br)c1 | 27.2%
COc1cc(C2C(C#N)=C(N)OC3=C2C(=O)c2ccccc2C3=O)cc(OC)c1OC (stereo not given) | 42.4%
O=C(CN1CCN(c2cc(=O)[nH]c3ccc(F)cc23)CC1)Nc1ccc(Cl)cc1 | 58.2%
CCc1cc(OC(=O)N2CCC(N3CCCCC3)CC2)ccc1Nc1cc(-c2ccc(-n3cccn3)cc2)[nH]n1 | 84.4%
C/C=C/C=N/NC(=S)Nc1ccccc1 | 107%
O=C1c2ccc3c4c(ccc(c24)C(=O)N1CCCNCc1ccccc1F)C(=O)N(CCCNCc1ccccc1F)C3=O | -95.1% (active)
Cc1ccc2sc3c(c2c1)OC(N)=C(C#N)C3c1ccc(Cl)cc1 (stereo not given) | -18.7% (active)
CN1CCN(CCCN2c3ccccc3Sc3ccc(C(F)(F)F)cc32)CC1 | -2.21% (active)
O=S(=O)(NCCNc1cc(-c2c(-c3cccc(O)c3)nc3sccn23)ccn1)c1ccc(Br)cc1 | 47.7%
CC(=O)c1cccc(Nc2ncnc3ccc(NC(=O)c4ccco4)cc23)c1 | 60.2%
O=C1CNC(c2ccccc2)C(c2ccccc2)N1 (stereo not given) | 93.1%
Nc1ccc2[nH]c(-c3ccccc3)cc(=O)c2c1 | 51%

Structure (SMILES) | growth
COc1ccc(-c2cc(Cc3cccs3)c(=O)n(Cn3ccc4ccccc43)n2)cc1 | 110%
Cc1cc(C)cc(CCCCCCCCCCCCCCCCCC(=O)O)c1 | 106%
COc1cc2nc(-c3ccc(Cl)cc3)cc(OCCCN3CCOCC3)c2cc1OC | 59.9%
O=[N+]([O-])c1ccccc1/C=N\Nc1ccccc1 | 66.3% and 89.3%
Cc1ccc(C)n1/C=C/n1c(C)ccc1C | 95.1%
Cc1ccc(/C=C(/C#N)n2nnc3cccc(F)c32)cc1 | -16.1% (active)
C[C@@H]1CC2C3CCC4=CC(=O)C=C[C@]4(C)[C@@]3(Cl)[C@@H](O)C[C@]2(C)[C@@]1(OC(=O)c1ccco1)C(=O)CCl (stereo not given in full) | 104%
O=Cc1cc2ccccc2nc1Nc1nccs1 | 57.2%
C=C1CCC[C@]2(C)CCC[C@H](C)[C@@H](OC(C)=O)[C@@H]3OC(=O)C(=C)[C@@H]3C[C@H]1O2 | 31.8%
Fc1ccc(-c2cnc3nonc3n2)c(F)c1 | 73.3%
O=C(CSc1nccc(Nc2cccc3ccccc23)n1)c1ccc(Cl)cc1 | 98.5%
O=C(OCc1ncc(-c2ccc(C(F)(F)F)cc2)c(NC2CCCCCC2)n1)c1c(F)c(F)c(F)c(F)c1F | 16.9%
COc1cc2ncnc(Nc3ccc(S(=O)(=O)Nc4nccs4)cc3)c2cc1OCCCN1CCOCC1 | 107%
Cc1ccc(C(=O)c2ccc(CC(=O)N=Nc3c(O)[nH]c4ccc(Br)cc34)n2C)cc1 | 96.6%
COc1cccc2cc(N(C)c3ncnc4ccccc34)ccc12 | -7.56% (active)
COc1cc2nc(Cl)nc(Nc3cccc(C(=O)/C=C/c4ccc(Cl)cc4)c3)c2cc1OC | 63.8%
COc1cc(/C=C2\CN(C)C/C(=C\c3cc(CN4CCCCC4)c(O)c(OC)c3)C2=O)cc(CN2CCCCC2)c1O | 13%
O=C(CN1CCOCC1)N1CCOCC1 | 108% and 116%
NS(=O)(=O)Oc1ccc(NC(=O)C2CCCCCC2)cc1 | 109%
COc1ccccc1OCC(=O)N1CCCCCC1 | 97.1%
